# Test results reported in the supplement of paper PMC12282887.
# ± gives the standard deviation of the averaged measurements.
# How the values were obtained:
# Assay in all cases: promoter activity interaction Z-score (Lux/OD deviation from empty-vector control); higher = stronger promoter induction by the compound
# [1] = test system: E. coli BW25113 acrABp lux reporter
# Outline: (§1)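 Low-copy luxCDABE promoter reporters were carried by E. coli BW25113, either wild type or lacking one of three genes, grown in 40 µl LB Lennox in 384-well plates at 37°C. Each compound was run at four 1:2 dilutions in biological duplicates, with OD600 and luminescence read every 30 min for 12 h. Integration used 0–8 h for wild type and 1–9 h for deletion strains, and wells under 10% of the median growth value were removed. Luminescence normalised to growth was fitted against a control, and the Z-transformed residual is the score.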
# [2] = test system: E. coli BW25113 micFp lux reporter
# Outline: as §1
# [3] = test system: E. coli BW25113 ompFp lux reporter
# Outline: as §1
# [4] = test system: E. coli BW25113 robp lux reporter
# Outline: as §1
# [5] = test system: E. coli BW25113 soxSp lux reporter
# Outline: as §1
# [6] = test system: E. coli BW25113 tolCp lux reporter
# Outline: as §1
# [7] = 3.2 µg/ml, genetic background: wild type
# [8] = 3.2 µg/ml, genetic background: ΔmarA
# [9] = 3.2 µg/ml, genetic background: Δrob
# [10] = 3.2 µg/ml, genetic background: ΔsoxS
# [11] = 6.3 µg/ml, genetic background: wild type
# [12] = 6.3 µg/ml, genetic background: ΔmarA
# [13] = 6.3 µg/ml, genetic background: Δrob
# [14] = 6.3 µg/ml, genetic background: ΔsoxS
# [15] = 12.7 µg/ml, genetic background: wild type
# [16] = 12.7 µg/ml, genetic background: ΔmarA
# [17] = 12.7 µg/ml, genetic background: Δrob
# [18] = 12.7 µg/ml, genetic background: ΔsoxS
# [19] = 25.3 µg/ml, genetic background: wild type
# [20] = 25.3 µg/ml, genetic background: ΔmarA
# [21] = 25.3 µg/ml, genetic background: Δrob
# [22] = 25.3 µg/ml, genetic background: ΔsoxS
compound,measurement,setting,value
Cc1cc(NS(=O)(=O)c2ccc(N)cc2)no1 [Sulfamethoxazole],promoter activity interaction Z-score,[1]; [7],-0.0765 ± 0.27
same,promoter activity interaction Z-score,[1]; [8],0.689 ± 0.77
same,promoter activity interaction Z-score,[1]; [9],-0.221 ± 0.15
same,promoter activity interaction Z-score,[1]; [10],-0.171 ± 0.12
same,promoter activity interaction Z-score,[1]; [11],-0.0766 ± 0.0099
same,promoter activity interaction Z-score,[1]; [12],0.146 ± 0.35
same,promoter activity interaction Z-score,[1]; [13],-0.0332 ± 0.079
same,promoter activity interaction Z-score,[1]; [14],-0.186 ± 0.085
same,promoter activity interaction Z-score,[1]; [15],0.0229 ± 0.067
same,promoter activity interaction Z-score,[1]; [16],0.358 ± 0.25
same,promoter activity interaction Z-score,[1]; [17],0.21 ± 0.21
same,promoter activity interaction Z-score,[1]; [18],0.0418 ± 0.11
same,promoter activity interaction Z-score,[1]; [19],0.696 ± 0.24
same,promoter activity interaction Z-score,[1]; [20],2.36 ± 1.9
same,promoter activity interaction Z-score,[1]; [21],1.91 ± 0.82
same,promoter activity interaction Z-score,[1]; [22],1.07 ± 0.6
same,promoter activity interaction Z-score,[2]; [7],0.243 ± 0.46
same,promoter activity interaction Z-score,[2]; [8],-0.0615 ± 0.078
same,promoter activity interaction Z-score,[2]; [9],0.056 ± 0.14
same,promoter activity interaction Z-score,[2]; [10],-0.0348 ± 0.3
same,promoter activity interaction Z-score,[2]; [11],0.103 ± 0.45
same,promoter activity interaction Z-score,[2]; [12],-0.116 ± 0.015
same,promoter activity interaction Z-score,[2]; [13],0.146 ± 0.091
same,promoter activity interaction Z-score,[2]; [14],0.0657 ± 0.36
same,promoter activity interaction Z-score,[2]; [15],0.21 ± 0.55
same,promoter activity interaction Z-score,[2]; [16],0.0105 ± 0.057
same,promoter activity interaction Z-score,[2]; [17],0.372 ± 0.13
same,promoter activity interaction Z-score,[2]; [18],0.279 ± 0.24
same,promoter activity interaction Z-score,[2]; [19],0.861 ± 0.2
same,promoter activity interaction Z-score,[2]; [20],-0.421 ± 0.013
same,promoter activity interaction Z-score,[2]; [21],0.736 ± 0.28
same,promoter activity interaction Z-score,[2]; [22],0.648 ± 0.11
same,promoter activity interaction Z-score,[3]; [7],1.17 ± 0.96
same,promoter activity interaction Z-score,[3]; [8],0.735 ± 0.72
same,promoter activity interaction Z-score,[3]; [9],0.192 ± 0.73
same,promoter activity interaction Z-score,[3]; [10],0.202 ± 0.47
same,promoter activity interaction Z-score,[3]; [11],0.748 ± 0.53
same,promoter activity interaction Z-score,[3]; [12],0.504 ± 0.34
same,promoter activity interaction Z-score,[3]; [13],0.735 ± 0.12
same,promoter activity interaction Z-score,[3]; [14],0.441 ± 0.62
same,promoter activity interaction Z-score,[3]; [15],1.51 ± 1.2
same,promoter activity interaction Z-score,[3]; [16],1.32 ± 0.24
same,promoter activity interaction Z-score,[3]; [17],1.71 ± 0.49
same,promoter activity interaction Z-score,[3]; [18],1.17 ± 0.39
same,promoter activity interaction Z-score,[3]; [19],2.06 ± 0.7
same,promoter activity interaction Z-score,[3]; [20],2.26 ± 0.076
same,promoter activity interaction Z-score,[3]; [21],3.31 ± 1.6
same,promoter activity interaction Z-score,[3]; [22],1.97 ± 1.8
same,promoter activity interaction Z-score,[4]; [7],0.934 ± 0.15
same,promoter activity interaction Z-score,[4]; [8],0.341 ± 0.082
same,promoter activity interaction Z-score,[4]; [9],0.297 ± 1.1
same,promoter activity interaction Z-score,[4]; [10],-0.129 ± 0.16
same,promoter activity interaction Z-score,[4]; [11],0.764 ± 0.4
same,promoter activity interaction Z-score,[4]; [12],0.234 ± 0.17
same,promoter activity interaction Z-score,[4]; [13],0.557 ± 0.64
same,promoter activity interaction Z-score,[4]; [14],0.243 ± 0.13
same,promoter activity interaction Z-score,[4]; [15],1.5 ± 0.42
same,promoter activity interaction Z-score,[4]; [16],1.47 ± 0.23
same,promoter activity interaction Z-score,[4]; [17],0.701 ± 0.021
same,promoter activity interaction Z-score,[4]; [18],0.407 ± 1.1
same,promoter activity interaction Z-score,[4]; [19],3.24 ± 0.095
same,promoter activity interaction Z-score,[4]; [20],0.76 ± 0.27
same,promoter activity interaction Z-score,[4]; [21],3.24 ± 0.084
same,promoter activity interaction Z-score,[4]; [22],3.15 ± 1.5
same,promoter activity interaction Z-score,[5]; [7],-0.125 ± 0.029
same,promoter activity interaction Z-score,[5]; [8],-0.2505 ± 0.00087
same,promoter activity interaction Z-score,[5]; [9],-0.453 ± 0.05
same,promoter activity interaction Z-score,[5]; [10],-0.491 ± 0.32
same,promoter activity interaction Z-score,[5]; [11],-0.197 ± 0.018
same,promoter activity interaction Z-score,[5]; [12],-0.00904 ± 0.067
same,promoter activity interaction Z-score,[5]; [13],-0.169 ± 0.057
same,promoter activity interaction Z-score,[5]; [14],-0.482 ± 0.4
same,promoter activity interaction Z-score,[5]; [15],-0.385 ± 0.017
same,promoter activity interaction Z-score,[5]; [16],-0.102 ± 0.16
same,promoter activity interaction Z-score,[5]; [17],-0.194 ± 0.12
same,promoter activity interaction Z-score,[5]; [18],-0.0885 ± 0.49
same,promoter activity interaction Z-score,[5]; [19],-0.318 ± 0.11
same,promoter activity interaction Z-score,[5]; [20],-0.113 ± 0.15
same,promoter activity interaction Z-score,[5]; [21],-0.388 ± 0.03
same,promoter activity interaction Z-score,[5]; [22],-0.495 ± 0.81
same,promoter activity interaction Z-score,[6]; [7],1.21 ± 0.56
same,promoter activity interaction Z-score,[6]; [8],-0.16 ± 0.5
same,promoter activity interaction Z-score,[6]; [9],-0.33 ± 1
same,promoter activity interaction Z-score,[6]; [10],-0.705 ± 0.53
same,promoter activity interaction Z-score,[6]; [11],-0.676 ± 0.91
same,promoter activity interaction Z-score,[6]; [12],1.17 ± 0.5
same,promoter activity interaction Z-score,[6]; [13],0.87 ± 0.48
same,promoter activity interaction Z-score,[6]; [14],-0.0792 ± 0.033
same,promoter activity interaction Z-score,[6]; [15],-0.0116 ± 0.8
same,promoter activity interaction Z-score,[6]; [16],0.0751 ± 0.68
same,promoter activity interaction Z-score,[6]; [17],0.998 ± 0.39
same,promoter activity interaction Z-score,[6]; [18],0.466 ± 1
same,promoter activity interaction Z-score,[6]; [19],1.95 ± 0.023
same,promoter activity interaction Z-score,[6]; [20],0.663 ± 1.2
same,promoter activity interaction Z-score,[6]; [21],0.663 ± 0.22
same,promoter activity interaction Z-score,[6]; [22],1.64 ± 0.21
